The source made the active and inactive calls.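 The calls were made as follows: active = absorbance drop of 50% or more relative to neutral controls, with potency under twice the top valid dose; inactive = the rest, including effects in the opposite direction.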
Target: Protein disulfide-isomerase A6 (Homo sapiens) (UniProt Q15084)
Experiment: ERp5 reductase inhibition, dose response, selectivity assay for PDI inhibitor project, biochemical, insulin aggregation, absorbance, dry powder, set 2 (AID 687042)
Settings: ERp5 insulin reduction aggregation, absorbance 650 nm; series mostly up to 35 µM; activity, negative = inhibition: at the top concentration

Protein disulfide-isomerase A6 (Homo sapiens), sequence (Q15084 whole entry, looked up): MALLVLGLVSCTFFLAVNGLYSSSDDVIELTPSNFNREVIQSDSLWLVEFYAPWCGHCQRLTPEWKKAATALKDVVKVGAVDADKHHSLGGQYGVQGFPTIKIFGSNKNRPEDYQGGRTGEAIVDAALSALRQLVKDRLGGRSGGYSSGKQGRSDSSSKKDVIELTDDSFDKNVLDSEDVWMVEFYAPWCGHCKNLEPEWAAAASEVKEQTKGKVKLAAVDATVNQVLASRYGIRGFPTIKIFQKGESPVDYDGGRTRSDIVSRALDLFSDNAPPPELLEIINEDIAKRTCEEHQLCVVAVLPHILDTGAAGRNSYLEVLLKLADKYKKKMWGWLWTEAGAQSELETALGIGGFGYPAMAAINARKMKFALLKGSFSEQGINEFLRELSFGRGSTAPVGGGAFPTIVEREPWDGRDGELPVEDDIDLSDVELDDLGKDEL

activity, negative = inhibition, inactive:
CCOC(=O)C1(CCOc2ccccc2)CCN(C(=O)OC(C)(C)C)CC1 -7%
C=CCOc1ccc(CN2CCC(CCOc3ccccc3)(C(=O)N(C)CC)CC2)cc1Cl 9.33%
CCOC(=O)C1(CCOc2ccccc2)CCN(Cc2ccc3[nH]c(=O)oc3c2)CC1 2.69%
CCOC(=O)C1(CCOC)CCCN(Cc2ccc(Cl)cc2)C1 (centres undefined) -6.3%
CCOC(=O)C1(Cc2cccc(OC)c2)CCN(Cc2ccc(O)c(Cl)c2)CC1 5.81%
CCOC(=O)C1(CCOc2ccccc2)CCN(Cc2ccc(OC)cc2)CC1 -4.92%
CCOC(=O)C1CCN(C(=O)OC(C)(C)C)CC1 0.268%
CCOC(=O)C1(Cc2ccccc2)CCN(Cc2ccc(O)c(Cl)c2)CC1 -8.26%
C=CCOc1ccc(CN2CCC(CCOc3ccccc3)(C(=O)N3CCCC3)CC2)cc1Cl 12.4%
CCOC(=O)C1(CCOc2ccccc2)CCN(Cc2cccc(Cl)c2)CC1 6.28%
C/C1=C\C[C@H](OC(=O)c2ccc(O)cc2)/C(C)=C/[C@@H](O)C(C)(C)CCC1 14.5%
O=C(N1CCCC1)C1(CCOc2ccccc2)CCN(Cc2ccc(O)c(Cl)c2)CC1 0.652%
C=CCOc1ccc(CN2CCC(CCOc3ccccc3)(C(=O)OCC)CC2)cc1Cl 2.71%
O=C(NC1CCCC1)C1(CCOc2ccccc2)CCN(Cc2ccc(O)c(Cl)c2)CC1 2.7%
O=C(Nc1ccccc1)C1(CCOc2ccccc2)CCN(Cc2ccc(O)c(Cl)c2)CC1 -7.01%
CC(C)(C)OC(=O)C1(CCOc2ccccc2)CCN(Cc2ccc(O)c(Cl)c2)CC1 7.04%
CCOC(=O)c1c(CN2CCN(CCO)CC2)n(-c2ccccc2)c2cc(Br)c(O)cc12 30.7%
CCOC(=O)C1(CCOC)CCN(Cc2ccc(O)c(Cl)c2)CC1 -4.25%
CCOC(=O)C1(CCOc2ccccc2)CCN(C(=O)c2ccc(O)c(Cl)c2)CC1 7.26%
CC(C)OC(=O)C1(CCOc2ccccc2)CCN(Cc2ccc(O)c(Cl)c2)CC1 2.23%
C=CCOc1ccc(CN2CCC(CCOc3ccccc3)(C(=O)O)CC2)cc1Cl 5.75%
C=CCOc1ccc(CN2CCC(CCOc3ccccc3)(C(=O)NCC)CC2)cc1Cl -0.683%
C/C1=C\[C@@H](O)C(C)(C)CCCC2(C)OC2C[C@@H]1OC(=O)c1ccc(O)cc1 (some centres undefined) 3.86%
CCOC(=O)C1(CCOc2ccccc2)CCN(Cc2ccc(OC)c(Cl)c2)CC1 -4.15%
CCNC(=O)C1(CCOc2ccccc2)CCN(Cc2ccc(O)c(Cl)c2)CC1 -0.667%
CCOC(=O)C1(CCOc2ccccc2)CCN(Cc2ccc(O)cc2)CC1 -6.52%
CCN(C)C(=O)C1(CCOc2ccccc2)CCN(Cc2ccc(O)c(Cl)c2)CC1 4.18%
C=CCOc1ccc(CN2CCC(CCOc3ccccc3)(C(=O)NC3CCCC3)CC2)cc1Cl 6.26%

outcome, inactive:
CCOC(=O)C1(CCOc2ccccc2)CCN(Cc2ccc(O)c(Cl)c2)CC1

Reference: PubChem BioAssay AID687042 (Broad Institute, 2013)
